Laboratory results taken from PubChem BioAssay (NCI).
Compounds without any hit were thinned out: in the full panel of roughly 83,000, 20% have a hit.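 Compound tested at a single concentration for 48 hours in 96-well plates; a percent growth value below 10 was scored as active.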 A number with no mark means an inactive call. The source made the active and inactive calls.

Legend:
Test in all cases: NCI-60 one-dose screen, 48 h (100 = growth as untreated, 0 = no growth, -100 = all killed)
Details in all cases: 10 µM
RPMI-8226 leukemia = system: RPMI-8226 leukemia
OVCAR-8 ovarian = system: OVCAR-8 ovarian
OVCAR-5 ovarian = system: OVCAR-5 ovarian
OVCAR-4 ovarian = system: OVCAR-4 ovarian
SK-OV-3 ovarian = system: SK-OV-3 ovarian
OVCAR-3 ovarian = system: OVCAR-3 ovarian
HS 578T breast = system: HS 578T breast
NCI/ADR-RES ovarian = system: NCI/ADR-RES ovarian
T-47D breast = system: T-47D breast
BT-549 breast = system: BT-549 breast
MDA-MB-435 melanoma = system: MDA-MB-435 melanoma
SW-620 colon = system: SW-620 colon
MCF7 breast = system: MCF7 breast
HCT-116 colon = system: HCT-116 colon
HCC-2998 colon = system: HCC-2998 colon
KM12 colon = system: KM12 colon
IGROV1 ovarian = system: IGROV1 ovarian

| SMILES | growth (RPMI-8226 leukemia) | growth (OVCAR-8 ovarian) [%] | growth (OVCAR-5 ovarian) [%] | growth (OVCAR-4 ovarian) [%] | growth (SK-OV-3 ovarian) [%] | growth (OVCAR-3 ovarian) | growth (HS 578T breast) [%] | growth (NCI/ADR-RES ovarian) [%] | growth (T-47D breast) | growth (BT-549 breast) [%] | growth (MDA-MB-435 melanoma) | growth (SW-620 colon) [%] | growth (MCF7 breast) [%] | growth (HCT-116 colon) [%] | growth (HCC-2998 colon) [%] | growth (KM12 colon) [%] | growth (IGROV1 ovarian) [%] |
| --- | --- | --- | --- | --- | --- | --- | --- | --- | --- | --- | --- | --- | --- | --- | --- | --- | --- |
| CN(C)c1ccc(/C=C/C=N/NC(=O)c2cc(O)c(O)c(O)c2)cc1 | 99.9% | 89.3 | 102 | 67.8 | 99.3 | 90.9% | 100 | 102 | 25.3% | 89.7 | 96.7% | 43.4 | 87.8 | 52.7 | 109 | 104 | – |
| O=C(NN1C(=O)CSC1c1ccc(Cl)cc1)c1cccnc1 (stereo not given) | 74.8% | 99.7 | 86.7 | 118 | 106 | 121% | – | 91.4 | 102% | 102 | 87.3% | – | 111 | 86.9 | – | 94.2 | – |
| Cc1ccc(C(=O)N2C/C(=C/c3ccc(F)cc3)C(=O)/C(=C/c3ccc(F)cc3)C2)cc1 | -18% (active) | 91.4 | 110 | 87.7 | 92.5 | 101% | 107 | 82 | 81.9% | 92.5 | 84.5% | 82.4 | 37.7 | 10.6 | 108 | – | – |
| N=C(N)c1ccc(-c2ccc(-c3ccccc3)o2)nc1 | 38.6% | 92.6 | 85 | 75.3 | – | 106% | 131 | 100 | 81.5% | 101 | 81.4% | 86.7 | 72.3 | 76.6 | 27.5 | – | 95.7 |
| COc1ccc(-c2nc3sc(C4CC4)nn3c2/C=C2/C(=O)Nc3ccc(OC)cc32)cc1 | 58% | 76.7 | 89.5 | 44.6 | – | 79.7% | 25.3 | 77.2 | 68.7% | – | 61.6% | 77.7 | 30.1 | – | 104 | 77.8 | 81.5 |
| Cc1cc(N(CCCNc2ccnc3cc(Cl)ccc23)Cc2cccs2)nc(Cl)n1 | -6.73% (active) | 44.7 | 69.1 | 31.8 | – | 55.7% | 65.4 | 36.4 | 22.1% | – | 48.9% | 32.9 | 40.8 | 21.4 | 36.8 | 39.1 | 50.8 |
| Nc1c(C(=O)Nc2ccccc2Cl)sc2nc3c(cc12)C(=O)CCC3 | 87.9% | 100 | 70.5 | 84.4 | – | 56.4% | 40.8 | 57.2 | 75% | 61.2 | -53.3% (active) | 29 | 16.1 | 76.5 | 63.2 | 28.5 | – |
| COc1cc(OC)cc(-c2cncn2-c2ccc(-c3nc4cc(OC)cc(OC)c4s3)cc2)c1 | 44.6% | 80.7 | 99.9 | – | 70.5 | 20.3% | 50.3 | 21.2 | 62.8% | 46.6 | -16.3% (active) | 48.2 | 20.9 | 36.8 | 70.2 | 38.5 | 56.1 |
| O=C(CCCCC(=O)Nc1ccc2c(c1)/C(=C/c1ccc[nH]1)C(=O)N2)NO | 96.3% | 69.4 | 100 | 56.6 | – | 36.9% | 72.4 | 93.8 | 0.269% (active) | – | 74.8% | 83.9 | 61.9 | 88.3 | 101 | 78 | 95.5 |
| Nc1c(C(=O)Nc2cccc(Br)c2)sc2nc3c(cc12)C(O)CCC3 (stereo not given) | 14.7% | 30.6 | 60.4 | 65.8 | – | -18.2% (active) | 28.3 | 24.5 | 47.4% | 45.2 | -42.1% (active) | 36.4 | 21 | 16.4 | 31.5 | 22.8 | 27.9 |
